Test results published in the supplement of paper PMC6555819.

Columns and labels:
Assay in all cases: PBM binding z-score (relative to random genomic background probes); higher = stronger binding; sequences stand for … in GC…GCGATTGACAGCGTAGAATGAAGG
[1] = test system: RARb homodimer (NR concentration 270 nM)
Summary of the method: (§1)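 Ligand-free nuclear receptor dimers were applied to custom Agilent 4×180K protein-binding microarrays whose double-stranded probes carried direct-repeat seeds, single-nucleotide variants, half-site ablations and random human genomic background sequences in 34-nt variable regions. Incubation lasted 1 h. Binding z-scores were computed against the random background probes from regression-normalized fluorescence.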

[2] = test system: RARg:RXRa (NR concentration 270 nM, RXRa partner concentration 90 nM)
Summary of the method: as §1

[3] = test system: RARg homodimer (NR concentration 270 nM)
Summary of the method: as §1

[4] = test system: RXRa DBDmut IVT, anti-RXR (DBD mutation: RXRa K156A/R161A, NR concentration 90 nM)
Summary of the method: as §1

[5] = test system: RXRa homodimer (NR concentration 180 nM)
Summary of the method: as §1

[6] = test system: THRa:RXRa (NR concentration 90 nM, RXRa partner concentration 90 nM)
Summary of the method: as §1

[7] = test system: THRa homodimer (NR concentration 90 nM)
Summary of the method: as §1

[8] = test system: VDR homodimer (NR concentration 270 nM)
Summary of the method: as §1

Sequence | PBM binding z-score [1] | PBM binding z-score [2] | PBM binding z-score [3] | PBM binding z-score [4] | PBM binding z-score [5] | PBM binding z-score [6] | PBM binding z-score [7] | PBM binding z-score [8]
TCTCGGAGGACACGAAAGGTCAGAGCGCGACATC | 4.91 | 5.18 | 5.35 | 1.09 | 4.3 | 3.82 | 1.12 | 1.22
CGTCCAAGGTCAAGGTCAGTCAAAGAGACTCGAA | 5.15 | 6.95 | 7.59 | 4.09 | 6.7 | 4.16 | 3.61 | 3.55
AGCATGAGGTTACCAAAGATCAGGGAAACGCTTG | 1.04 | 2.27 | 1.81 | 1.12 | 2.78 | 2.96 | 0.893 | 0.309
TCTGGGAGGACACGAAAGGTCAGAGCTCGACATC | 4.8 | 4.88 | 5.82 | 0.799 | 4.23 | 3.73 | 1.59 | 1.27
AGAATGAGGTTATACGTAGATCTGGGAAGAAAGT | 0.334 | 1.39 | 0.958 | 1.1 | 1.94 | 2.03 | 0.225 | 0.724
GCGACTGGGGCAGCAGCAGGTTACCATAACTTAA | 0.746 | 0.167 | 0.234 | -0.331 | -0.00155 | 0.651 | -0.162 | -0.595
TCTTGTAGATCAAAGGTTAAGAACGCCGAAGCCT | 1.51 | 1.82 | 0.951 | 0.794 | 3.38 | 1.53 | -0.428 | 0.13
ATCTCTAGGTCAGACTCAGTTCAGTGAAGAACGC | 3.14 | 3.81 | 4.03 | 1.47 | 1.67 | 2.94 | 2.03 | 2.32
TTACCAAGGTGAGCTGAGTTCGTTGATCCAACTC | 0.421 | 0.2 | 0.307 | 0.458 | 0.157 | 2.71 | 0.173 | 3.63
GATACAGGGTAAGCTAGAGGCCAGAGTATGGAAA | 0.413 | 0.988 | 0.547 | -0.967 | 0.303 | 0.219 | -0.653 | -0.382
CCCTACGGGTCAAGGTTATAGCACGGGTGGTACG | 3.5 | 5.05 | 4.83 | 0.145 | 5.35 | 3.07 | 0.962 | 1.07
CCTATTTGGTCAAGGTCACACACGCTATAGGTAC | 4.51 | 4.63 | 4.57 | 2.35 | 4.55 | 4.2 | 4.49 | 3.03
CGAACGAGGGCAAGAGTTGATAGCAAATGCCGAT | 1.44 | 1.67 | 1.85 | 1.89 | 1.1 | 0.79 | -0.443 | 1.07
TCTTGTAGATCAAATGTTAAGAAAGCCGAAGCCT | -0.797 | -0.173 | -0.241 | 1.15 | 0.176 | -0.551 | -0.39 | -0.522
